This excerpt belongs to a sample that is enriched for hits.
DT40 TDP1 CPT – DT40-hTDP1 cell growth loss with CPT; chicken DT40 Tdp1-/-;hTDP1 cells + 20 nM CPT, ATP luminescence, 48 h; Potency, µM (doses to about 46.2 µM), inactives show at the top dose activity change, negative = growth inhibition, most hits filed as inhibitors; 420,000 compounds, 12% hits; AID 686979; further: potency means the concentration at half of the fitted maximal effect; nearly all actives have a fitted effect of over 55% in size
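Cell growth measured by CellTiter-Glo luminescence after a minimum 48 h, 37 C compound exposure with 20 nM CPT in Tdp1-knockout DT40 cells stably expressing hTDP1, seeded 400/well; qHTS titration format.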
HT1080 IDH1KD tx – HT-1080 IDH1 knockdown cell toxicity (counter line) | HT-1080 IDH1 knockdown viability, ATP luminescence, 48 h | Potency, µM (series often up to 46.1 µM), for inactives: top-dose activity, negative = toxicity, usual class: cytotoxic | 360,000 compounds, 2% hits | AID 686971;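 further: potency means the concentration at half of the fitted maximal effect; 0% = DMSO wells and -100% = cell-free medium wells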
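In this qHTS, HT-1080 cells depleted of IDH1 are exposed for 48 h at 37 °C to compound titrations. Toxicity is scored from CellTiter-Glo luminescence, with DMSO as full viability and medium alone as none.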
ALOX12 inh – inhibitors of human 12S-lipoxygenase ALOX12 | 580,000 compounds, 1.1% hits | Potency, µM (titrated, usually from 108 µM), for inactives: at the highest dose activity change, negative = inhibition, most hits filed as inhibitors | AID 1671190 | purified 12hLO, xylenol orange hydroperoxide absorbance; further: potency means the concentration at half of the fitted maximal effect
Target sequence (P18054 whole entry, looked up): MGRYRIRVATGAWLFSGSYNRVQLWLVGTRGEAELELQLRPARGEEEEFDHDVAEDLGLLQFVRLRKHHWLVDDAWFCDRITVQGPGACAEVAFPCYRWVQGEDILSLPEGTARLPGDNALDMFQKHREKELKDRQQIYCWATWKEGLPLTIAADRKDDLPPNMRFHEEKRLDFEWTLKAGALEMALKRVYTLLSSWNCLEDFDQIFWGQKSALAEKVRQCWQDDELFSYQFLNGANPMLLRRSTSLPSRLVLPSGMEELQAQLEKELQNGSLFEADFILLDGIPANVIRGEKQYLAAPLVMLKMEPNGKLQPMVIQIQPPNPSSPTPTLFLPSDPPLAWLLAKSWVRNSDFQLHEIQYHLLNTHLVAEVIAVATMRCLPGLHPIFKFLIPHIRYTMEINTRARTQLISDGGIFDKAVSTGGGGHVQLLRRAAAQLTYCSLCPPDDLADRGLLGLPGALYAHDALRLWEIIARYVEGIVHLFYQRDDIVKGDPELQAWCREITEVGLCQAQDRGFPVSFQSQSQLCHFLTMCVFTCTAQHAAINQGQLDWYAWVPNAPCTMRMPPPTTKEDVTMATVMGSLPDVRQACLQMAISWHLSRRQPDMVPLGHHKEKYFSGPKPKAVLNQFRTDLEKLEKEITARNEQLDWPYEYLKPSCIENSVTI
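Purified human 12hLO at 150 nM in 25 mM Hepes, 0.01% Triton X-100, pH 7.0, preincubated 15 min at room temperature with compound. Reaction started with 40 uM arachidonic acid, 30 min at room temperature. Hydroperoxide measured by Fe-xylenol orange, 573/405 nm absorbance ratio.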
HT1080NT lethal – kills 2HG-producing HT-1080-NT fibrosarcoma cells | HT-1080-NT fibrosarcoma viability, CellTiter-Glo ATP luminescence, 48 h | Potency, µM (top dose mostly 46.1 µM), inactives show top-dose activity, negative = less viability, most hits filed as cytotoxic | 360,000 compounds, 1.6% hits;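 further: NT is the 2HG producing partner of a matched IDH1 knockdown line; potency means the concentration at half of the fitted maximal effect; 0% = DMSO-treated cells and -100% = media-only wells without cells; nearly all actives have a fitted effect of over 55% in size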
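A 48-hour cytotoxicity screen used HT-1080-NT cells plated 2 hours before compound delivery. ATP-based CellTiter-Glo luminescence measured viability, normalized to DMSO and no-cell controls.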
DT40 TDP1 no CPT – qHTS for Inhibitors of human tyrosyl-DNA phosphodiesterase 1 (TDP1): qHTS in cells in absence of CPT. 420,000 compounds, 15% hits. DT40 Tdp1-/- hTDP1 cells, no CPT, ATP luminescence, 48 h. AID 686978, 2013. Potency, µM (highest dose often 46.2 µM), for the others: at the highest dose activity change, negative = growth inhibition, most hits filed as inhibitors; further: potency means the concentration at half of the fitted maximal effect; nearly all actives have a fitted effect of over 55% in size
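Growth of hTDP1-complemented DT40 Tdp1-knockout cells is measured by ATP luminescence after at least 48 hr compound exposure at 37 °C, with DMSO substituting for the 20 nM CPT used in the parallel screen.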
IL-1B inflam inh – inhibitors of inflammasome signaling (IL-1 beta secretion); THP-1 LPS/ATP IL-1B secretion, AlphaLISA, 16 h; hits give low values; activity change, % at 57.5 µM; 360,000 compounds, 4.7% hits; in the data active means activity change below about -50%; inconclusive means mostly about -30% to -49%
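Secreted IL-1B measured by AlphaLISA bead assay after 16 h compound exposure of THP-1 cells; compounds (final up to 57.5 uM) added 1 h before LPS (250 ng/mL) and ATP (1.25 mM) stimulation; lower signal means less secretion.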
Active calls of the source: *; u = inconclusive; x = no result shown; [ ] = remark or other dose. Unless noted, the call rests on the fitted dose curve; in most records, active means well fitted curve in the direction sought with a large enough effect; inconclusive means small, poorly fitted or top-dose-only effect, or another doubt; inactive means no such curve, though single readings can be large; an effect the other way counts as inactive or inconclusive. Unless noted, on the % scale 0 is the no-effect control and ±100 the full control effect.

SMILES	DT40 TDP1 CPT	HT1080 IDH1KD tx	ALOX12 inh	HT1080NT lethal	DT40 TDP1 no CPT	IL-1B inflam inh
COCC(=O)NC1CCc2nnc(C3CC3)n2CC1 (stereo not drawn)	x	x	64.0%	x	x	x
COc1ccc(CCNc2nc(C)nc3sc4c(c23)CCCC4)cc1OC	x	x	-21.4%	x	x	x
O=C(CCc1c[nH]c2ccccc12)N1CCN(c2ccc(O)cc2)CC1	5.17µM*	13µM*	u	u	7.31µM*	30.6
CC1(OC(=O)C2CCCC2)C(=O)C=C2C=C(c3ccsc3)N(Cc3ccccc3)C=C2C1=O (stereo not drawn)	u	-6.6%	-16.9%	-2.5%	18.4µM*	25.2
CCOCCCNCc1ccc(OC)cc1	-26.8%	20.8%	u	7.8%	-9.0%	-15.6
COCCNC(=S)N1CCC2CC1c1cc(-c3ccc4c(c3)OCO4)ccc12 (stereo not drawn)	16.4µM*	u	28.2µM*	u	u	68.2
O=C(N1CCCCC1)C12CC3CC(C1)CC(C(=O)N1CCCCC1)(C3)C2	u	2.3%[9.24 µM]	-2.4%	9.8%	23.1µM*	3.4
CCCc1nc2c(C)cc(Br)cn2c1Cc1cccc(F)c1	u	u	u	u	u	0.8
CCCCn1c(O)c(/C=C/C=C/C=Nc2ccccc2)sc1=S	11.6µM*	-8.3%	12.6µM*	-10.0%	14.6µM*	-7.4
CNC(=O)[C@@H]1C[C@H](Oc2cccnc2)CN1C(=O)CC1CCCCC1	x	x	6.6%	x	x	x
COc1ccccc1C1(CC#N)CCOC(C)(C)C1 (stereo not drawn)	x	x	-36.0%	x	x	x
Cc1ccc(NC(=O)c2c(C)oc(C)c2C)c(O)c1	x	x	41.3%	x	x	x
Cc1ccc(C23CC4CC(CC(CC(=O)NC(C)(C)CO)(C4)C2)C3)cc1	25.9µM*	-12.4%	0.0%	-16.1%	14.6µM*	34.5
C=CCOc1ccccc1CNc1cccc(F)c1	u	0.2%	-25.2%	0.9%	-27.9%	-5.2
COc1cccc(C(C)(O)c2nc(-c3ccc4c(c3)OCO4)cs2)c1 (stereo not drawn)	14.6µM*	-27.6%	u	-9.5%	20.6µM*	0.0
O=c1nccc(N/N=C/c2ccccc2O)[nH]1	0.231µM*	u	4.1%	1.16µM*	0.326µM*	47.2
CC(=O)c1cccc(Nc2nc(-c3cccnc3)cs2)c1	u	u	-13.9%	-21.6%	u	-88.3*
CCOc1ccccc1OCCCC(=O)Nc1nc2ccccc2[nH]1	-3.0%	-1.1%	u	-2.9%	-13.9%	-1.8
CC1(c2ccccc2)N(Cc2ccccc2C#N)C(=O)OC12CCN(c1ccncc1)CC2 (stereo not drawn)	x	x	4.0%[176 µM]	x	x	x
Cn1ccnc1CN1CCCC(CCc2ccccc2)C1 (stereo not drawn)	x	x	64.2%	x	x	x
COc1cc(N/N=C(\C)c2ccc(O)c(C)c2)nc(-c2ccccc2)n1	u	u	-3.2%	20.6µM*	u	-58.7*
COc1ccc(-c2nc(SC(C)C(=O)NCC(C)C)n[nH]2)c(OC)c1 (stereo not drawn)	x	x	-24.7%	x	x	x
CCN(CC)S(=O)(=O)c1cc(NS(=O)(=O)c2cccs2)ccc1C	-22.7%	-0.1%	-8.6%	6.2%	5.8µM*	13.8
O=c1oc2ccccc2c(N2CCCCC2)c1[N+](=O)[O-]	16.4µM*	13.8%	0.6%	8.3%	16.4µM*	-50.3*
CCOc1ccc(C)cc1S(=O)(=O)n1cnc2ccccc21	5.17µM*	13µM*	7.9%	9.2µM*	4.11µM*	0.0
SMILES	DT40 TDP1 CPT	HT1080 IDH1KD tx	ALOX12 inh	HT1080NT lethal	DT40 TDP1 no CPT	IL-1B inflam inh
COc1ccc(-c2nc(CSCC(=O)NCC(OC)OC)c(C)o2)cc1OC	x	x	34.2%	x	x	x
CC(=O)Nc1ccc(CNc2nc(NC(C)C)nc3ccsc23)cc1	-0.2%	-1.4%	-6.2%	-3.3%	-24.3%	-89.9*
CCCC(=O)N1CCN(c2ccc(NC(=O)c3cccs3)cc2Cl)CC1	-25.2%	1.6%	11.4%	-3.5%	-15.6%	-84.4*
COCCn1cnc2c1c(=O)n(CC(=O)Nc1ccc(F)c(F)c1)c(=O)n2CC(C)C	x	x	3.5%	x	x	x
CC(=O)c1ccc(NC(=O)C[n+]2ccc(N(C)C)cc2)cc1	-13.4%	-1.5%	-8.9%	u	-10.9%	21.7
Cc1c(C(=O)OCC(=O)c2c(N)n(CC(C)C)c(=O)n(C)c2=O)oc2ccccc12	u	-22.5%	0.0%	-18.0%	23.1µM*	-5.1
Cn1nc(C(=O)OCC(=O)Nc2ccc(OC(F)F)cc2)c2ccccc2c1=O	x	x	3.5%	x	x	x
C=CC[C@@H](CC(=O)N[C@H](CO)Cc1ccccc1)C(=O)N[C@@H](C)COC(=O)[C@@H](CC=C)Cc1ccc(F)cc1	u	0.0%	-15.6%	-10.0%	18.4µM*	19.9
COc1ccc(C(O)(C2CCCCC2)C(CN2CCOCC2)c2ccccc2)cc1 (stereo not drawn)	25.9µM*	u	0.0%	u	u	-4.7
Cc1ccc2oc(C(=O)NCC(c3cccs3)N3CCCCC3)cc(=O)c2c1 (stereo not drawn)	x	x	11.5%	x	x	x
O=C(O)C1C2CCC(C2)C1C(=O)NCCCN1CCOCC1 (stereo not drawn)	x	x	8.5%	x	x	x
CN1C[C@@H](NC(=O)Nc2ccc(F)cc2F)C[C@H]1c1nc(-c2ccc(Cl)cc2)no1	x	x	-21.9%[176 µM]	x	x	x
CC(=O)[C@@H]1[C@@H](C(=O)c2ccccc2)[C@]2(C(=O)Nc3ccccc32)[C@H]2C=Cc3cc(F)ccc3N12	23.1µM*	-18.0%	-0.6%	-24.9%	18.4µM*	0.0
COc1cc(N)c(C(=O)c2nccc3cc(OC)c(OC)cc23)cc1OC	9.8%	-5.4%	u	-4.6%	-19.9%	5.5
Cc1ccc2nc(Cl)c3cc(C(=O)NCCCN(C)Cc4ccccc4)sc3c2c1	u	x	2.5%	x	10.3µM*	x
COc1cc2c(cc1OC)-c1c(c(C(=O)Nc3cccnc3)nn1-c1ccccc1)C2	x	x	37.3%	x	x	x
CCCOc1ccc(-c2nc3c(c(=O)[nH]c(=O)n3Cc3ccccc3)n2CCO)cc1OCC	u	-0.9%	-0.1%	-21.1%	16.4µM*	0.9
O=C(CSc1nnc(-c2ccccc2F)o1)N1CCCC1	-6.6%	1.7%	-9.9%	-0.3%	-6.6%	-12.2
COc1cccc(-c2cnc3c(NC=O)cc(-c4ccccc4)cn23)c1	5.17µM*	2.59µM*	-9.6%	5.8µM*	5.17µM*	88.6
Cc1cc(C)cc(-n2nnnc2SCc2nc3ccsc3c(=O)[nH]2)c1	x	x	4.8%	x	x	x
C#CCOCCOCCOCCNc1nc(N2CCN(C(=O)CCCCCCCCCCNC(=O)[C@H](CCCCN)n3cc(C)nn3)CC2)nc(N2CCN(C(=O)CCCCCCCCCCNC(=O)[C@H](CCCCN)n3cc(CCCC(=O)O)nn3)CC2)n1	-3.9%	3.2%	x	0.7%	-6.6%	0.0
Cc1ccc(C(=O)N(Cc2ccco2)Cc2ccco2)cc1	-11.1%	x	u	x	u	x
CC(C)c1ccc(NC(=O)O[C@@H]2CO[C@H]3[C@@H]2OC[C@@H]3NC(=O)c2ccccc2)cc1	x	x	24.5%[176 µM]	x	x	x

Assay outcomes as filed in PubChem BioAssay.
